The list is not random: actives were taken first. Their share in the collection is about 7.5%.
NPC1 promoter act – NPC1 promoter activation. Huh7 NPC1 promoter luciferase reporter, 24 h. Potency, µM (highest dose often 9.22 µM), without a hit: top-dose activation, usual class: activators. actives 2.4% (n = 320,000). AID 485313; also: % of control where 0% means no effect; nearly all actives have a fitted effect of over 60% in size
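Luminescence from an NPC1 promoter-driven luciferase reporter in stably transfected Huh7 cells was measured after 24 h compound treatment at 37 °C, followed by 10 min ambient incubation with luciferase detection reagent.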
Rab9 promoter act – Rab9 promoter activation | Huh7 Rab9 promoter-luciferase reporter, luminescence, 24 h | actives 2.8% (n = 320,000) | AID 485297 | Potency, µM (titrated, usually from 9.22 µM), inactives show top-dose activation, negative = inhibition, hits mostly activators; also: % of control where 0% means no effect; nearly all actives have a fitted effect of over 60% in size
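Cells were plated at 1500 per well in reduced-serum medium with 10% FBS and left 2 h. Compound in DMSO was then added for 24 h at 37 °C. Reporter signal was read by luminescence after 10 min with luciferase detection reagent.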
ELG1 genotoxic – genotoxicity induction in ELG1-luciferase HEK293T cells; HEK293T ELG1-luciferase reporter, luminescence, 16 h; Potency, µM (titrated, usually from 46 µM), for inactives: at the top dose activity change, positive = activation, hits mostly activators; actives 1.3% (n = 330,000); also: % of control where 0% means no effect; nearly all actives have a fitted effect of over 60% in size
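Quantitative HTS format in 1536-well plates. HEK293T ELG1-luciferase reporter cells receive test compound and are incubated 16 hr at 37 °C, 5% CO2; ONE-Glo added, 30 min room temperature, then luminescence read.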
Luc counter – counter-screen: inhibitors of Kinase-Glo firefly luciferase | Q27757 | Kinase-Glo luciferase, ATP luminescence, 8 min | Potency, µM (highest dose often 38.3 µM), without a hit: at the top dose activity change, negative = inhibition, hits mostly inhibitors | actives 0.28% (n = 200,000); also: % is scaled to controls: 0 for no effect and ±100 for the full control effect; nearly all actives have a fitted effect of over 60% in size
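Light output from Kinase-Glo luciferase with luciferin and 10 uM ATP in 50 mM imidazole pH 7.2, KCl, MgCl2, Tween 20, BSA; compound pin-delivered, 8-min ambient incubation, then luminescence read.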
SMN2 splice enh – enhancers of SMN2 splice variant expression; HEK293 SMN2-luciferase splicing reporter, luminescence, 30-36 h; Potency, µM (highest dose often 46.1 µM), for inactives: at the top dose activity change, positive = activation, actives largely listed as activators; actives 2.8% (n = 210,000); AID 1458; also: % of control where 0% means no effect; nearly all actives have a fitted effect of over 55% in size
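HEK293 cells carry an SMN2 minigene-luciferase reporter in which exon 7 inclusion puts luciferase in frame. Cells were seeded at 2000 cells/well, attached for 10-12 hours, then exposed to compounds for 30-36 hours at 37C before ONE-Glo luminescence.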
FLuc modulator – counter-screen for miR-21 project: firefly luciferase inhibitors or activators; Potency, µM (highest dose often 57.5 µM), for the others: at the highest dose activity change, negative = inhibition, most hits filed as inhibitors; purified FLuc, Km substrates, luminescence inhibition; AID 588342; actives 6.9% (n = 360,000); P08659;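 also: plate controls were vehicle for no effect and reference inhibitor for full effect; nearly all actives have a fitted effect of over 55% in size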
Target sequence (P08659 whole entry, looked up): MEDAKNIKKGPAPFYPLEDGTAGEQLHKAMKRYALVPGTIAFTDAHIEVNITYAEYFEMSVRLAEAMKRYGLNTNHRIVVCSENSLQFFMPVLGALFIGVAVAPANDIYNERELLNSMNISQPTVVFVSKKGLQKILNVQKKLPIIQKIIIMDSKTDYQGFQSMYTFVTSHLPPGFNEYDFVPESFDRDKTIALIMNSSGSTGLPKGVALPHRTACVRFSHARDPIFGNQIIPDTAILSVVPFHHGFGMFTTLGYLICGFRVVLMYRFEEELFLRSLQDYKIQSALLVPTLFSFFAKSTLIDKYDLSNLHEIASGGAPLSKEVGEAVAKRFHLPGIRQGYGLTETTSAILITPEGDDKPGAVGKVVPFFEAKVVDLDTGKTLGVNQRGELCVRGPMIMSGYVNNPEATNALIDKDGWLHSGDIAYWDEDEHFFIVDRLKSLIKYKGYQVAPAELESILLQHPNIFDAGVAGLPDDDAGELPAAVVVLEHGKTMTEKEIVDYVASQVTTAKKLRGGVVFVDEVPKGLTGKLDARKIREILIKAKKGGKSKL
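Purified P. pyralis luciferase (10nM final) with 10uM D-luciferin and 10uM ATP (Km levels) in 50mM Tris acetate pH 7.5, 10mM Mg acetate, 0.01% Tween-20, 0.05% BSA; qHTS 6-point titration, ~60 µM downward; luminescence read.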
An asterisk follows results filed as active; ? = inconclusive; . = not tested or not shown; [ ] = dose if it differs, or a comment. Calls follow the shape of the dose curve; as a rule, active = well fitted curve in the direction sought with a large enough effect; inconclusive = small, poorly fitted or top-dose-only effect, or another doubt; inactive = no such curve, though single readings can be large; an effect the other way counts as inactive or inconclusive. Potency is read from the fitted curve at half-maximal effect.

SMILES	NPC1 promoter act	Rab9 promoter act	ELG1 genotoxic	Luc counter	SMN2 splice enh	FLuc modulator
CCOc1ccc(S(=O)(=O)N2CCN(C(=O)c3ccncc3)CC2)cc1	-1%	5%	-3%	.	.	2%
O=C(Nc1ccc(-c2cn3ccccc3n2)cc1)c1cc(Br)ccc1O	.	.	.	-2%[7.66 µM]	2%[9.22 µM]	.
O=C(Nc1ccc2c(c1)OCO2)c1cc(Cl)ccn1	1.8µM*	1.3µM*	?	.	.	4.8µM*
O=C(Nc1ccc(Cl)cc1)c1ccc2c(c1)N(Cc1ccccc1)C(=O)c1ccccc1S2(=O)=O	.	.	.	.	?	1%
O=C(CSc1nnc(COc2ccccc2Cl)o1)Nc1ccccc1	-2%	-4%	1%	.	.	?
COc1ccc(-c2ccc(CCC(=O)O)o2)cc1	18%	18%	12%	-3%	.	5.4µM*
CC1Oc2ccccc2N(CC(=O)NCc2ccccc2)C1=O (stereo unspecified)	?	4µM*	?	-11%	.	?
CC(C)N(C(=O)[C@H]1C[C@H](CC(=O)NCCc2ccccn2)C(=O)N2CCc3c([nH]c4cc(CCC(=O)N(C)C)ccc34)[C@]12C)C(C)C	.	.	3%	.	.	.
Cc1nc2cc(NC(=O)c3ccc(S(=O)(=O)N(C)c4ccccc4)cc3)ccc2o1	0%	-9%	-42%	.	.	17µM*
COc1cccc(OC)c1C(=O)NC1C(=O)N2C1SC(C)(C)C2C(=O)O (stereo unspecified)	.	.	.	0%	-10%	.
O=C(NC1CCCCC1)c1cc(-c2cccc(Cl)c2)on1	?	?	?	.	.	-13%
COc1ccc(OC)c(NC(=O)C(C)n2nc(C)c3c(C)n(-c4ccccc4)nc3c2=O)c1 (stereo unspecified)	.	.	.	.	.	-5%
COc1ccc(/C=C/c2nc3ccccc3c(=O)o2)cc1	?	0.089µM*	0.82µM*	.	.	0.6µM*
CC(=O)c1ccc(-c2nc3ccccc3n2C)o1	?	?	21µM*	?	11µM*	21µM*
Cc1ccc(N(Cc2ccccc2)C(=O)c2cc(S(=O)(=O)N3CCOCC3)ccc2F)cc1	-2%	1%	0%	.	.	19µM*
CCC1CN(S(=O)(=O)c2cc(-c3cc(C)no3)ccc2OC)c2cc(C)ccc2O1 (stereo unspecified)	-8%	3%	-7%	.	.	3%
COc1ccc(NC(C)=O)cc1S(=O)(=O)Nc1ccccc1C(=O)NCCc1ccccc1	2.2µM*	2µM*	?	.	.	17µM*
COc1ccc2c(c1)c(/C=N/Nc1ccc(C(=O)O)cc1)c(C)n2C	?	23%	?	.	.	4.8µM*
Cc1ccccc1NC(=O)Nc1ccc2c(c1)OCO2	?	2.8µM*	?	.	.	?
Cc1ccsc1C(=O)OCC(=O)c1ccc[nH]1	?	2.8µM*	?	.	.	13µM*
CCCCn1c(N)c(N(CCC)C(=O)C2CCCC2)c(=O)[nH]c1=O	0%	-1%	-2%	.	.	0%
O=C(Nc1ccc2c(c1)OCO2)C(c1ccc(Cl)cc1)N1CCC2(CC1)OCCO2 (stereo unspecified)	-5%	18%	1%	-1%	-4%	-1%
O=C(O)CSc1nnc(-c2cccc(S(=O)(=O)N3CCOCC3)c2)n1-c1ccc(F)cc1	.	.	0%	.	.	.
O=C(O)c1cccc(NC(=O)c2cccc(S(=O)(=O)N3CCc4ccccc4C3)c2)c1	0%	4%	2%	1%	-3%	21µM*
COc1ccc(-c2coc3cc(O)ccc3c2=O)cc1OC	?	?	?	7%	28%	19µM*
SMILES	NPC1 promoter act	Rab9 promoter act	ELG1 genotoxic	Luc counter	SMN2 splice enh	FLuc modulator
Cc1ccc(C2=NN3C(=O)c4ccccc4C3C2)cc1 (stereo unspecified)	?	?	?	.	.	17µM*
Cc1ccc(NC(=O)N(C)c2ccccc2)cc1	24%	26%	8%	.	.	?
CCN(CC(=O)Nc1ccc(OC)cc1)C(=O)c1ccc2[nH]c3c(c2c1)CC(C)CC3 (stereo unspecified)	-3%	-6%	-8%	.	.	.
CC(C)NS(=O)(=O)c1ccc(OCC(=O)N(C)Cc2ccccc2)cc1	-1%	0%	3%	-1%	-10%	1%
CCCCOc1ccc(C(=S)N2CCC(C(N)=O)CC2)cc1	?	4.5µM*	?	-1%	?	24µM*
Cc1nc(C)c(-c2csc(NCc3ccccc3)n2)s1	24%	10%	9%	0%	-40%	?
O=[N+]([O-])CC(=Nc1ccc(Cl)cc1)N/N=C\c1oc(O)c2ccccc12	?	?	11%	-3%	10%	12µM*
O=C(Nc1ccc(Cl)cc1)/C(=C/c1cccc(O)c1)c1nc2ccccc2s1	-9%	-15%	-17%	4%	-105%	?
Cc1ccc2nc(C(O)C(O)c3nc4ccc(C)cc4[nH]3)[nH]c2c1 (stereo unspecified)	8%	19%	?	-8%	-8%	11µM*
COc1ccc(-c2csc(N3CCC(C(N)=O)CC3)n2)cc1	26%	?	7%	.	.	21µM*
CCc1sc(C(=O)Nc2nccs2)cc1C	3.5µM*	3.2µM*	?	.	.	1.3µM*
CC(=O)c1ccc(N2CCN(C(=O)C3CCN(S(=O)(=O)c4cccs4)CC3)CC2)cc1	-3%	-6%	-9%	.	.	-2%
NNc1nc(-c2ccccc2Cl)nc2ccccc12	9%	13%	4%	.	.	-20%
O=C(Nc1ccc2c(c1)OCCO2)c1cnn(-c2ccccc2)n1	?	2.8µM*	?	.	.	4.8µM*
CCCCCSc1nnc(-c2ccc(Br)cc2)o1	.	.	.	.	0%	12µM*
O=S(=O)(c1ccccc1)N1CCN(c2nc3ccccc3s2)CC1	21%	?	?	3%	-4%	5%
Cc1ccc2nc(-c3ccc(NC(=O)CCN4C(=O)c5ccccc5C4=O)cc3)sc2c1	0.4µM*	0.25µM*	1µM*	-4%	0.32µM*	1.5µM*
CCn1c(C)cc(/C=C2/SC(=S)NC2=O)c1C	?	?	?	3%	?	4.8µM*
Cc1ccc2[nH]c(O)c(N=NC(=O)c3ccc(NS(=O)(=O)c4cccs4)cc3)c2c1	2%	0%	-4%	.	.	5.4µM*
O=C(NN/C(=N/S(=O)(=O)c1ccc(Cl)cc1)c1ccccc1)c1cccc(Cl)c1	4µM*	?	16µM*	.	.	6µM*
COc1ccc(CCNC(=O)CSc2nnc(-c3ccc(C)cc3)c(-c3ccc(C)cc3)n2)cc1OC	.	.	.	.	.	-12%
COC(=O)c1c(NC(=O)c2ccco2)sc(C)c1C	9%	-3%	4%	6%	?	1%
O=C(NCc1ccc2c(c1)OCO2)c1cc(-c2ccccc2Cl)on1	1%	-2%	9%	-2%	12%	17µM*
COc1cccc(C(=O)Nc2cccc(C(=O)OCc3cc(=O)n4c(C)csc4n3)c2)c1	.	.	.	.	.	-4%
